# Assay outcomes (PubChem)
# TEAD-YAP block – TEAD-YAP interaction inhibition, primary screen, TEAD-YAP interaction inhibitor project, luminescence, HEK-TIYL cells. 1.4% of 640,000 active. AID 1259422, 2018. TEAD-Gal4/YAP UAS-luciferase luminescence. inhibition, % at 9.12 µM; in the data active = inhibition above about 32%;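 also: 0% = median of test compound wells and 100% = reference inhibitor wells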
# MITF primary – MITF inhibitors, primary screen, biochemical, AlphaScreen, human | AlphaScreen MITF homodimerization, bead proximity signal | inhibition, % at 2.6 µM | 0.91% of 650,000 active | AID 1259374, 2018; in the data active = inhibition above about 50%;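 also: 0% = vehicle wells with protein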
# FBW7 act – FBW7 E3 ligase activators, primary screen, biochemical, AlphaScreen, human | normalized activity (activation), % at 26.1 µM | AlphaScreen FBW7–phospho-cyclin E peptide binding, activator screen | 0.13% of 650,000 active; in the data active = normalized activity above about 1.9%;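 also: purified mutant Fbw7 with reduced substrate affinity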
# GPR151 activ – activators of human GPR151, primary screen, cell-based, PathHunter beta-arrestin, luminescence | G-protein coupled receptor 151 (Homo sapiens), Q8TDV0 | PathHunter beta-arrestin GPR151 cells | activation, % at 11.2 µM | 1% of 650,000 active | AID 1508602, 2020; in the data active = activation above about 4.9%;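 also: 0% = median of compound wells and 100% = cells with positive control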
# GPR151 conf act – GPR151 activators, triplicate retest, confirmation, cell-based, PathHunter beta-arrestin, luminescence; 6,700 tested, under 10 active; activation, % at 11.2 µM; GPR151 PathHunter beta-arrestin cells, 90 min; % of EA-reagent control over plate median; shares compounds with GPR151 activ;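 active = mean percent activation across replicates above the confirmation screen cutoff of 4.91%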
# GPR119 ag – GPR119 activators in beta-arrestin cells, counter-screen for GPR151 activator project, cell-based, PathHunter beta-arrestin, luminescence, triplicate; shares compounds with GPR151 activ; 90 min; 0 = compound-well median, 100 = enzyme-acceptor control; activation, % at 11.2 µM; 0.3% of 6,700 active;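 active = mean percent activation in the counterscreen above 29.09%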;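 also: counterscreen on off-target GPR119 to flag nonselective hits from the GPR151 activator screen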
# * hit, by the source's call; . = no result given. In the library only some 3.5% were active in any assay of this set; here they are far more common.
SMILES,TEAD-YAP block,MITF primary,FBW7 act,GPR151 activ,GPR151 conf act,GPR119 ag
C=CCNC(=O)CSc1nc2ccc(C)cc2[nH]1,-3,7,0,-1,.,.
Cc1ccc(N(CC(=O)Nc2cc(Cl)ccc2C)S(C)(=O)=O)c(C)c1,7,-15,0,6.9*,0,6
COC(C)(C)CCC/C(C)=N/Nc1ccc([N+](=O)[O-])cc1[N+](=O)[O-],13,17,0,0,.,.
O=C(COc1ccc(Br)cc1)Nc1ncc(Cc2ccc(F)cc2)s1,6,5,0,6.2*,0,11
O=C(CSc1nnc2ccc(-c3cccnc3)nn12)N1CCc2ccccc21,-5,9,1,5.4*,1,4
O=C(CSc1ncccn1)NCc1cccc(C(F)(F)F)c1,-26,4,0,5.8*,0,-9
CC(=O)c1ccc(-c2nc(-c3cccc(NS(C)(=O)=O)c3)cnc2N)cc1,-4,2,0,0,.,.
c1ccc2c(c1)CCN(CCCNc1nc3ccccc3n3nnnc13)C2,-9,1,0,6.7*,0,-7
COc1nc2ccc(Br)cc2cc1[C@@H](c1ccccc1)[C@@](O)(CCN(C)C)c1cccc2ccccc12,.,.,.,7.5*,0,2
N#CC1=C(N)Oc2cc(O)ccc2C1C1CC=CCC1 (stereo not drawn),13,7,0,5.4*,0,2
O=C1CC(c2nc3ccccc3n2Cc2ccccc2F)CN1c1ccccc1 (stereo not drawn),-11,-3,0,8.8*,0,-9
O=C(C[n+]1cccc2ccccc21)c1ccc(Br)cc1,-2,-5,0,15*,0,-2
Cc1ccccc1-n1c(SCC(N)=O)nc2ccccc2c1=O,-3,-9,0,5.2*,-1,-3
CS(=O)(=O)N1CCN(C2CCCC2)CC1,3,21,0,1,.,.
Cc1cccc(C(=O)NNC(=O)C2CCN(c3nc(C)cc(C)n3)CC2)c1,-15,17,0,0,.,.
Cc1ccc(C(=O)N2CCN(Cc3ccc4c(c3)OCO4)CC2)cc1,3,8,0,0,.,.
Cn1c(SCC(=O)Nc2ccc(C(=O)O)cc2)nnc1-c1ccncc1,6,4,0,3,.,.
O=C(CCCNc1ccccc1)N/N=C/c1cccc(Br)c1,-1,-13,0,-1,.,.
COc1cc([N+](=O)[O-])c(N2CCOCC2)c([N+](=O)[O-])c1OC,-4,-4,0,5.4*,0,0
COC(=O)c1ccc(NC(=O)C2CC(=O)N(Cc3ccc4c(c3)OCO4)C(=Nc3cccc(C(F)(F)F)c3)S2)cc1 (stereo not drawn),-1,7,0,6.4*,1,3
CC(C)(C)c1ccc(C(=O)N/N=C/c2ccc(O)c([N+](=O)[O-])c2)cc1,-32,-3,0,5.1*,0,0
O=c1c2cnn(CCO)c2ncn1Cc1c(F)cccc1Cl,-1,-13,0,6.6*,0,5
CC(C)CCN1CCNC(=O)C1CC(=O)N(C)CCc1cnn(C)c1 (stereo not drawn),-3,18,0,5.6*,0,6
CC(=O)c1ccc2c(c1)[C@@H]1C=CC[C@@H]1[C@H](c1ccncc1)N2,-51,6,-1,0,.,.
CCC(=O)NC1=C(Nc2ccc(N)cc2)C(=O)c2ccccc2C1=O,-48,10,0,-2,.,.
Cc1nc(SCC(=O)NNC(=O)c2cccs2)n[nH]1,0,10,1,5.8*,0,1
CN1CCN(NS(=O)(=O)c2cc3c4c(c2)CC(=O)N4CCC3)CC1,2,16,1,-1,.,.
C=CCOC(=O)CCN1C(=O)c2ccccc2C1=O,-4,4,0,20*,-1,-10
